# Compounds with a hit are over-represented: about 21% of the library has one in this group of screens.
# Pf growth 48h = P. falciparum growth inhibition at 48 hours (one generation); actives 5.9% (n = 310,000); AID 504832; Potency, µM (titrated, usually from 28.7 µM), without a hit: at the highest dose activity change, negative = inhibition, most hits filed as inhibitors; P. falciparum luciferase growth in erythrocytes, 48 h; note: potency is the fitted concentration of half-maximal effect; % is set by controls: 0 for no effect and ±100 for the full control effect
#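 Erythrocytes infected with P. falciparum carrying an integrated firefly luciferase reporter (2% hematocrit, 0.1% parasitemia final) were exposed to compounds in RPMI 1640 with 0.5% Albumax at 37 C, 5% CO2. Growth inhibition was scored as reduced luminescence.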
# Shiga inhibitor = blocks Shiga toxin action in Vero cells; Vero cells, Shiga toxin protein synthesis inhibition reporter; actives 9.2% (n = 290,000); inhibition, % at 38.7 µM; in the data active = inhibition mostly above about 28%, no sharp cut-off; inactive = mostly below about 43%; note: 0% is about no effect
# Sm TGR inh = S. mansoni TGR enzyme inhibition; Q962Y6; purified TGR, DTNB reduction, TNB absorbance 405 nm; Potency, µM (top dose mostly 114 µM), for inactives: at the highest dose activity change, negative = inhibition, usual class: inhibitors; actives 3% (n = 360,000); AID 485364; note: potency is the fitted concentration of half-maximal effect; % is set by controls: 0 for no effect and ±100 for the full control effect; nearly all actives have a fitted effect of over 60% in size
#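 Kinetic colorimetric format: TGR-catalysed, NADPH-driven DTNB reduction monitored via TNB absorbance. Enzyme dispensed at 20 nM; compound exposure 15 min at room temperature before reaction start.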
# Pf growth 96h = inhibits malaria parasite growth, 96 h | AID 504834 | Potency, µM (top dose mostly 28.7 µM), for the others: at the highest dose activity change, negative = inhibition, usual class: inhibitors | actives 6.9% (n = 320,000) | P. falciparum luciferase reporter growth, 96 h; note: potency is the fitted concentration of half-maximal effect; % is set by controls: 0 for no effect and ±100 for the full control effect
#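 P. falciparum expressing integrated firefly luciferase, in erythrocytes at 2% hematocrit, 0.05% parasitemia, incubated with compounds 96 h at 37 C, 5% CO2. Growth inhibition read as loss of luminescence; two-generation exposure targets delayed-death apicoplast inhibitors.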
# NS1 function inh = blocks influenza NS1 protein function. Potency, µM (highest dose often 46.1 µM), for the others: at the highest dose activity, positive = more growth. actives 0.4% (n = 270,000); calls by dose curve; note: potency is the fitted concentration of half-maximal effect; actives are rising curves; nearly all actives have a fitted effect of over 50% in size
#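 Compounds were scored for reversing the slow growth caused by influenza A NS1 in S. cerevisiae, measured by optical density at 600 nm. Assay medium contained 2% galactose at pH 6.0; NS1-free yeast of the same strain were the positive control.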
# CHX counter = counter-screen for Shiga toxin inhibitors: cycloheximide protein synthesis inhibition. AID 2314. actives 12% (n = 300,000). max response, %. cell reporter, cycloheximide protein synthesis inhibition counterscreen; in the data active = max response mostly above about 13%, no sharp cut-off; inactive = mostly below about 14%; note: read at 38.3 µM for the half of the compounds with a filed dose; 0% is about no effect
# * marks the source's active call; other numbers are inactive results; ? = inconclusive; / = not tested or not shown. Unless noted, calls come from the whole dose curve; as a rule, active = well fitted curve in the direction sought with a large enough effect; inconclusive = small, poorly fitted or top-dose-only effect, or another doubt; inactive = no such curve, though single readings can be large; an effect the other way counts as inactive or inconclusive.
SMILES,Pf growth 48h,Shiga inhibitor,Sm TGR inh,Pf growth 96h,NS1 function inh,CHX counter
CC(C)(C)NC(=O)COC(=O)/C=C/c1ccc(F)cc1,31%,43,-4%,78%,1%,24*
Cc1cc(C(=O)NNCc2ccccc2)no1,4%,/,-12%,12%,/,/
COC(=O)c1ccccc1S(=O)(=O)N1CCC(C(=O)NCc2ccco2)CC1,-25%,/,-24%,?,/,/
COc1ccccc1NS(=O)(=O)c1cc([N+](=O)[O-])ccc1N/N=C/c1c(C)[nH]c2ccccc12,10µM*,-20,-15%,/,9%,-5
COc1ccccc1NC(=S)N1CCN(Cc2ccc3c(c2)OCO3)CC1,1%,8,2%,63%,-15%,-2
CC(=O)Nc1ccc(S(=O)(=O)Nc2nc3ccccc3nc2N2CCc3ccccc3C2)cc1,126%,103*,-4%,84%,?,47*
CC(=O)Nc1ccc(Nc2nc(-c3sc(C)nc3C)cs2)cc1,5%,53,7%,?,10%,11*
O=C(CSc1nc(=O)[nH]c2c1CCC2)NCc1ccc(F)cc1,/,/,3%,/,/,/
CC(C)CN(CCCNC(=O)c1cn(C)c2ccc(S(=O)(=O)N(C)C3CCCCC3)cc2c1=O)CC(C)C,/,/,8%,/,/,/
Cc1cnc(NC(=O)CSc2nnc(COc3ccccc3)o2)s1,9%,30,-13%,17%,8%,1
Cc1cc(C)cc(Nc2nc3ccccc3c(=O)[nH]2)c1,?,3,-1%,?,/,24
Cc1sc2nc(-c3ccccc3)oc(=O)c2c1C,40%,113*,1%,?,/,66*
Cc1ccc(S(=O)(=O)c2c(N)n(CCCO)c3nc4ccccc4nc23)cc1,/,-8,0%,?,-11%,-4
O=CN[C@@H](Cc1cnc[nH]1)C(=O)O,/,/,/,/,6%,/
CCC(C)(C)C1CCC(=NNC(=O)c2ccoc2C)CC1 (configuration not stated),/,69*,4%,130%,?,56*
O=C(Nc1cccc([N+](=O)[O-])c1)c1ccc(CSc2ccccc2)cc1,9%,-5,-23%,16%,7%,-4
Clc1ccc(Cn2ncc3c(N4CCCC4)ncnc32)cc1,?,-21,-5%,/,-39%,6
COc1ccc(CCn2c(C(C)C)nc3oc4ccccc4c(=O)c3c2=O)cc1,8.3µM*,20,-2%,6.6µM*,-2%,-1
CCCCNC(=S)NC(=O)c1ccccc1Br,8%,82*,-27%,-29%,-13%,18*
O=C(CSc1cn(Cc2ccccc2)c2ccccc12)N1CCOCC1,62%,96*,0%,35%,-9%,21*
CCc1c(C)nc(Nc2nc(C)c3ccc(OC)cc3n2)[nH]c1=O,/,-11,2%,7.4µM*,6%,0
Cc1nc(-c2cccc(-c3noc(C)n3)c2)no1,39%,40,-3%,-20%,10%,8
COc1cc(C(=O)NCC(=O)N/N=C(/C)c2cccs2)cc(OC)c1OC,0%,-15,6%,1.7µM*,-3%,1
COc1cccc(C(=O)Nc2cnn(C(C)C)c2)c1,291%,94*,-3%,-18%,/,32*
CCCCCCSc1cccc(-c2nc3ccc(C)cn3c2NCc2ccccc2)c1,?,/,-2%,12µM*,/,/
CCCCCCCCCCCCCCCC[N+](C)(C)CCN(Cc1ccc(OC)cc1)c1ncccn1,3.7µM*,/,-22%,1.9µM*,/,/
COc1ccccc1-c1noc(-c2ccc(NC3CCCC3)c([N+](=O)[O-])c2)n1,/,/,-32%,/,/,/
Cc1ccc2c(=O)cc(C(=O)Nc3sc4c(c3C(=O)NCc3ccccc3)CCCC4)oc2c1C,/,/,8%,/,/,/
Cc1cc(/C=C(\C#N)C(=O)O)c(C)n1C1CC1,3%,-8,-14%,5%,25%,1

# Assay outcomes from PubChem.
